# Test results as given in the supplement of paper PMC11001985.
# Unmarked numbers belong to inactive results.
# How the values were obtained:
# Assay in all cases: lysine labeling ratio R10:1 (500 µM / 50 µM probe), SILAC-ABPP in living cells; higher = lower intrinsic lysine reactivity toward the probe, active = 2 or less
# Conditions in all cases: HeLa; probe concentrations 500 vs 50 µM
# [1] = molecular target: ACLY (lysine site: K1080) (UniProt P53396)
# How it was run: (§1)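 Each lysine carries an R value: the filtered median of MS1 peptide ratios of high probe to low probe, with the median then taken over forward and reverse replicates. These came from living SILAC light and heavy HeLa cells in PBS at room temperature labelled with an alkyne-tagged, disulfide-linked lysine probe at 500 µM or 50 µM, in forward and reverse swaps. The lysates were mixed, clicked to biotin-azide, trypsin-digested, captured on neutravidin, released by DTT, alkylated and run by LC-MS/MS on a TIMS-TOF Pro. The highest value allowed is 20.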
# [2] = molecular target: ACLY (lysine site: K272) (UniProt P53396)
# How it was run: as §1
# [3] = molecular target: ACLY (lysine site: K780) (UniProt P53396)
# How it was run: as §1
# [4] = molecular target: ACLY (lysine site: K836) (UniProt P53396)
# How it was run: as §1
# [5] = molecular target: ACLY (lysine site: K968) (UniProt P53396)
# How it was run: as §1
# [6] = molecular target: ACLY (lysine site: K978) (UniProt P53396)
# How it was run: as §1
# [7] = molecular target: ADAM10 (lysine site: K273) (UniProt O14672)
# How it was run: as §1
# [8] = molecular target: ADAM10 (lysine site: K410) (UniProt O14672)
# How it was run: as §1
# [9] = molecular target: ADAM10 (lysine site: K601) (UniProt O14672)
# How it was run: as §1
# [10] = molecular target: BACE2 (lysine site: K299) (UniProt Q9Y5Z0)
# How it was run: as §1
# [11] = molecular target: BSG (lysine site: K264) (UniProt P35613)
# How it was run: as §1
# [12] = molecular target: CALR (lysine site: K159) (UniProt P27797)
# How it was run: as §1
# [13] = molecular target: CALR (lysine site: K360) (UniProt P27797)
# How it was run: as §1
# [14] = molecular target: CALR (lysine site: K64) (UniProt P27797)
# How it was run: as §1
# [15] = molecular target: CAV1 (lysine site: K47) (UniProt Q03135)
# How it was run: as §1
# [16] = molecular target: CDC37 (lysine site: K60) (UniProt Q16543)
# How it was run: as §1
# [17] = molecular target: CSDE1 (lysine site: K307) (UniProt O75534)
# How it was run: as §1
# [18] = molecular target: CSTB (lysine site: K91) (UniProt P04080)
# How it was run: as §1
# [19] = molecular target: DDX50 (lysine site: K271) (UniProt Q9BQ39)
# How it was run: as §1
# [20] = molecular target: DDX50 (lysine site: K432) (UniProt Q9BQ39)
# How it was run: as §1
# [21] = molecular target: GART (lysine site: K251) (UniProt P22102)
# How it was run: as §1
# [22] = molecular target: HNRNPF (lysine site: K224) (UniProt P52597)
# How it was run: as §1
# [23] = molecular target: HNRNPF (lysine site: K87) (UniProt P52597)
# How it was run: as §1
# [24] = molecular target: HNRNPF (lysine site: K98) (UniProt P52597)
# How it was run: as §1
# [25] = molecular target: HYOU1 (lysine site: K797) (UniProt Q9Y4L1)
# How it was run: as §1
# [26] = molecular target: ITIH2 (lysine site: K148) (UniProt P19823)
# How it was run: as §1
# [27] = molecular target: ITIH2 (lysine site: K150) (UniProt P19823)
# How it was run: as §1
# [28] = molecular target: ITIH2 (lysine site: K190) (UniProt P19823)
# How it was run: as §1
# [29] = molecular target: LMAN2 (lysine site: K303) (UniProt Q12907)
# How it was run: as §1
# [30] = molecular target: MDH2 (lysine site: K185) (UniProt P40926)
# How it was run: as §1
# [31] = molecular target: NCR3LG1 (lysine site: K101) (UniProt Q68D85)
# How it was run: as §1
# [32] = molecular target: NECTIN2 (lysine site: K97) (UniProt Q92692)
# How it was run: as §1
# [33] = molecular target: PHB (lysine site: K240) (UniProt P35232)
# How it was run: as §1
# [34] = molecular target: PODXL (lysine site: K385) (UniProt O00592)
# How it was run: as §1
# [35] = molecular target: PODXL (lysine site: K394) (UniProt O00592)
# How it was run: as §1
# [36] = molecular target: PODXL (lysine site: K418) (UniProt O00592)
# How it was run: as §1
# [37] = molecular target: PODXL (lysine site: K422) (UniProt O00592)
# How it was run: as §1
# [38] = molecular target: PODXL (lysine site: K444) (UniProt O00592)
# How it was run: as §1
# [39] = molecular target: PSMD6 (lysine site: K130) (UniProt Q15008)
# How it was run: as §1
# [40] = molecular target: PSMD6 (lysine site: K372) (UniProt Q15008)
# How it was run: as §1
# [41] = molecular target: PTPRK (lysine site: K227) (UniProt Q15262)
# How it was run: as §1
# [42] = molecular target: PTPRK (lysine site: K244) (UniProt Q15262)
# How it was run: as §1
# [43] = molecular target: PTPRK (lysine site: K262) (UniProt Q15262)
# How it was run: as §1
# [44] = molecular target: PTPRK (lysine site: K394) (UniProt Q15262)
# How it was run: as §1
# [45] = molecular target: PTPRK (lysine site: K397) (UniProt Q15262)
# How it was run: as §1
# [46] = molecular target: PTPRK (lysine site: K722) (UniProt Q15262)
# How it was run: as §1
# [47] = molecular target: SACM1L (lysine site: K483) (UniProt Q9NTJ5)
# How it was run: as §1
# [48] = molecular target: SLC25A3 (lysine site: K218) (UniProt Q00325)
# How it was run: as §1
# [49] = molecular target: SLC25A3 (lysine site: K234) (UniProt Q00325)
# How it was run: as §1
# [50] = molecular target: SLC25A3 (lysine site: K252) (UniProt Q00325)
# How it was run: as §1
# [51] = molecular target: SLC25A3 (lysine site: K304) (UniProt Q00325)
# How it was run: as §1
# [52] = molecular target: SLC25A3 (lysine site: K313) (UniProt Q00325)
# How it was run: as §1
# [53] = molecular target: SNAP23 (lysine site: K64) (UniProt O00161)
# How it was run: as §1
# [54] = molecular target: TMED10 (lysine site: K145) (UniProt P49755)
# How it was run: as §1
# [55] = molecular target: TPBG (lysine site: K328) (UniProt Q13641)
# How it was run: as §1
# [56] = molecular target: TPBG (lysine site: K76) (UniProt Q13641)
# How it was run: as §1
# [57] = molecular target: TSPAN14 (lysine site: K132) (UniProt Q8NG11)
# How it was run: as §1
# [58] = molecular target: UniProt P08729 (lysine site: K273)
# How it was run: as §1
# [59] = molecular target: UniProt P08729 (lysine site: K296)
# How it was run: as §1
# [60] = molecular target: UniProt P08729 (lysine site: K326)
# How it was run: as §1
# [61] = molecular target: UniProt P08729 (lysine site: K331)
# How it was run: as §1
# [62] = molecular target: UniProt P08729 (lysine site: K353)
# How it was run: as §1
# [63] = molecular target: UniProt P08913 (lysine site: K190)
# How it was run: as §1
# [64] = molecular target: UniProt P50895 (lysine site: K482)
# How it was run: as §1
# [65] = molecular target: UniProt P50895 (lysine site: K531)
# How it was run: as §1
# [66] = molecular target: UniProt Q6ZS17 (lysine site: K71)
# How it was run: as §1
# [67] = molecular target: WLS (lysine site: K161) (UniProt Q5T9L3)
# How it was run: as §1
# [68] = molecular target: WLS (lysine site: K168) (UniProt Q5T9L3)
# How it was run: as §1
# [69] = molecular target: YWHAB (lysine site: K70) (UniProt P31946)
# How it was run: as §1
# [70] = molecular target: YWHAZ (lysine site: K85) (UniProt P63104)
# How it was run: as §1
# Sequence of ACLY (lysine site: K1080) (P53396 whole entry): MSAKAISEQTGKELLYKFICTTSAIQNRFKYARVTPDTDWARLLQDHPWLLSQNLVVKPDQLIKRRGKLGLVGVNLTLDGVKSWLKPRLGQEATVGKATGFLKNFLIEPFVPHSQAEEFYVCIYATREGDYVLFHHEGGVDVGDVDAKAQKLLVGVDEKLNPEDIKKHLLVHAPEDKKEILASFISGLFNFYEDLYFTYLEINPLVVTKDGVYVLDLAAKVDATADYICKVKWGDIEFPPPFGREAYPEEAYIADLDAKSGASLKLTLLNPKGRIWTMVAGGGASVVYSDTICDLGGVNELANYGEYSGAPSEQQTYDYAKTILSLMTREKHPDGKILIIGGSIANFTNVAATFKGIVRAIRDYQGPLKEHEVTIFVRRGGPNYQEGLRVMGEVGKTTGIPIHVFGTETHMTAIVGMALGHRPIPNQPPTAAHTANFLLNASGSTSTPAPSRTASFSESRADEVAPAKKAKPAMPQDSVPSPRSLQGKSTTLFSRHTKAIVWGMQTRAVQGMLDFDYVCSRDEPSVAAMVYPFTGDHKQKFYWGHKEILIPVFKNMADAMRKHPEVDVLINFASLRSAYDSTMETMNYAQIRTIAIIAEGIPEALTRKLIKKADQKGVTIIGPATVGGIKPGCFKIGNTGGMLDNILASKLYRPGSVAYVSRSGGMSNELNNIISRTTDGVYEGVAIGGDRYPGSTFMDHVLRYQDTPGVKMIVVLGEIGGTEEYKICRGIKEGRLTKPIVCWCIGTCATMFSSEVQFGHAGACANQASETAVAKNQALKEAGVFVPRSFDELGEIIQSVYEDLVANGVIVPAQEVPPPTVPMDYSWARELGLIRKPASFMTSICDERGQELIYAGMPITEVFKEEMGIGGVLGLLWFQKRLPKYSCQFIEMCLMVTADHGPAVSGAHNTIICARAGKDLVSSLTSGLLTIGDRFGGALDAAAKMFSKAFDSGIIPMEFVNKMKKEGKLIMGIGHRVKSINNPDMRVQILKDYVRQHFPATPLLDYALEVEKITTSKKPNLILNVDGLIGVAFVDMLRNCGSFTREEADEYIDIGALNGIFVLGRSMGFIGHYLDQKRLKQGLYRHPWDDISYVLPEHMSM
# Sequence of ACLY (lysine site: K272) (P53396 whole entry): as above
# Sequence of ACLY (lysine site: K780) (P53396 whole entry): as above
# Sequence of ACLY (lysine site: K836) (P53396 whole entry): as above
# Sequence of ACLY (lysine site: K968) (P53396 whole entry): as above
# Sequence of ACLY (lysine site: K978) (P53396 whole entry): as above
# Sequence of UniProt P50895 (lysine site: K482) (P50895 whole entry): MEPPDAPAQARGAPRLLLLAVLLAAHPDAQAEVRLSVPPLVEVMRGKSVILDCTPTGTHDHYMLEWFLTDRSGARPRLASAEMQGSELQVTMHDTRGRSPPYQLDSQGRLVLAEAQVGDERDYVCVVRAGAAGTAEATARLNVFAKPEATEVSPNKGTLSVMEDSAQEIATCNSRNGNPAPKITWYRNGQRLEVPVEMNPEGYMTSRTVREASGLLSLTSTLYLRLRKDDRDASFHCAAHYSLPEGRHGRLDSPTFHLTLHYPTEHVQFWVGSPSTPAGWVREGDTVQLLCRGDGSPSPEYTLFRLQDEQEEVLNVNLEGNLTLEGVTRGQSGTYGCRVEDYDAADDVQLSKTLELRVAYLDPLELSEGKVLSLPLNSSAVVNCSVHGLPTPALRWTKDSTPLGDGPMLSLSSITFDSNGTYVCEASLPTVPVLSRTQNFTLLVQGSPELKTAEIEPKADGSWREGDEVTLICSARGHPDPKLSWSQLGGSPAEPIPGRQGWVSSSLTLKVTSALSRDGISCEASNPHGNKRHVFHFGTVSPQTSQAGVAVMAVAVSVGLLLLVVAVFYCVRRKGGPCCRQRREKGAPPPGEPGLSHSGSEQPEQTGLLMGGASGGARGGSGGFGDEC
# Sequence of UniProt P50895 (lysine site: K531) (P50895 whole entry): as above
# Sequence of SLC25A3 (lysine site: K218) (Q00325 whole entry): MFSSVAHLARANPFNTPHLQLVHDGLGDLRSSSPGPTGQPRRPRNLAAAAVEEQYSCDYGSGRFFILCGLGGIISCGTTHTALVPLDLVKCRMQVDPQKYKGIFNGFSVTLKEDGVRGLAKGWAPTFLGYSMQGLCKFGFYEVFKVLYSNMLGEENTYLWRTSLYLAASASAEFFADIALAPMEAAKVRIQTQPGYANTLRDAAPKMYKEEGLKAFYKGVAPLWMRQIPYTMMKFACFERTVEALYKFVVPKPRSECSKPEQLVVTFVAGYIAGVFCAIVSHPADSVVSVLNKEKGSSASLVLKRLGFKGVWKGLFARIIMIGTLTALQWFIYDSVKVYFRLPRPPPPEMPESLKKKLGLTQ
# Sequence of SLC25A3 (lysine site: K234) (Q00325 whole entry): as above
# Sequence of SLC25A3 (lysine site: K252) (Q00325 whole entry): as above
# Sequence of SLC25A3 (lysine site: K304) (Q00325 whole entry): as above
# Sequence of SLC25A3 (lysine site: K313) (Q00325 whole entry): as above
# Sequence of HYOU1 (lysine site: K797) (Q9Y4L1 whole entry): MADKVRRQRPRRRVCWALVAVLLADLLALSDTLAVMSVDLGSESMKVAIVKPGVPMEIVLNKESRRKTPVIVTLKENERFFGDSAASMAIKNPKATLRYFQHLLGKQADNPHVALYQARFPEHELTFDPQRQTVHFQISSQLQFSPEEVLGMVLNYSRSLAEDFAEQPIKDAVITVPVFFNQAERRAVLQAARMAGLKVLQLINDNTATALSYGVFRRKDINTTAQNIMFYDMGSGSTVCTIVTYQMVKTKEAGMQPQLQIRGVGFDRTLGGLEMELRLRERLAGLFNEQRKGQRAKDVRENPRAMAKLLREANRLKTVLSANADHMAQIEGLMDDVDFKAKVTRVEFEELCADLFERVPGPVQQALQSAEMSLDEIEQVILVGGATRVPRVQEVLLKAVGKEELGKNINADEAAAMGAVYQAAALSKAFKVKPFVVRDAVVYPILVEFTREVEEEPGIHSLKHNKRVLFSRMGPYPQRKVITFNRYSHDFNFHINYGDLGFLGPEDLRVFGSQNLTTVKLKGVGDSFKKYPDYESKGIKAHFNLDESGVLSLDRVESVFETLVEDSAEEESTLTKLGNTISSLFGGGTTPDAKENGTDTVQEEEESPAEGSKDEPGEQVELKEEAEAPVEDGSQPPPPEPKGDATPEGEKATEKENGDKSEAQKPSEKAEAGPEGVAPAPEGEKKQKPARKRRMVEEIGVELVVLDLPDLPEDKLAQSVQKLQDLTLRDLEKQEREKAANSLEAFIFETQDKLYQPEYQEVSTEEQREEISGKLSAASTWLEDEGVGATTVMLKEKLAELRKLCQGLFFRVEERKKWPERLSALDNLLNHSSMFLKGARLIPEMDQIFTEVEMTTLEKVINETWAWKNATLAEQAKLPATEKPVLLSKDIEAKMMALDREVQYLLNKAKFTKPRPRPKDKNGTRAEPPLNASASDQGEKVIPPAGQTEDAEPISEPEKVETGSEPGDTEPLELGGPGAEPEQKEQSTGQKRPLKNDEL
# Sequence of YWHAB (lysine site: K70) (P31946 whole entry): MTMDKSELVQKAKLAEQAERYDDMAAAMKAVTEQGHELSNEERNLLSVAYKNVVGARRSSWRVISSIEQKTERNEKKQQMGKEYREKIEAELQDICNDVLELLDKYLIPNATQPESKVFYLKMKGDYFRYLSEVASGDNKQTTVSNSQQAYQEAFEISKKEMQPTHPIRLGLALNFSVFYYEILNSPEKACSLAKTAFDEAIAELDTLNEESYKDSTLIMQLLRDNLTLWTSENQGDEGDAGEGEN
# Sequence of SNAP23 (lysine site: K64) (O00161 whole entry): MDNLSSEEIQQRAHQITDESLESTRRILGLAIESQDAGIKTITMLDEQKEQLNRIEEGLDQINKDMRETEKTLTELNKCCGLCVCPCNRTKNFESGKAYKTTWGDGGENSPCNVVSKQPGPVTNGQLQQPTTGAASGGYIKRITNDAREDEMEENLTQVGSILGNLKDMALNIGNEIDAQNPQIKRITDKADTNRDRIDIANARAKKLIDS
# Sequence of NECTIN2 (lysine site: K97) (Q92692 whole entry): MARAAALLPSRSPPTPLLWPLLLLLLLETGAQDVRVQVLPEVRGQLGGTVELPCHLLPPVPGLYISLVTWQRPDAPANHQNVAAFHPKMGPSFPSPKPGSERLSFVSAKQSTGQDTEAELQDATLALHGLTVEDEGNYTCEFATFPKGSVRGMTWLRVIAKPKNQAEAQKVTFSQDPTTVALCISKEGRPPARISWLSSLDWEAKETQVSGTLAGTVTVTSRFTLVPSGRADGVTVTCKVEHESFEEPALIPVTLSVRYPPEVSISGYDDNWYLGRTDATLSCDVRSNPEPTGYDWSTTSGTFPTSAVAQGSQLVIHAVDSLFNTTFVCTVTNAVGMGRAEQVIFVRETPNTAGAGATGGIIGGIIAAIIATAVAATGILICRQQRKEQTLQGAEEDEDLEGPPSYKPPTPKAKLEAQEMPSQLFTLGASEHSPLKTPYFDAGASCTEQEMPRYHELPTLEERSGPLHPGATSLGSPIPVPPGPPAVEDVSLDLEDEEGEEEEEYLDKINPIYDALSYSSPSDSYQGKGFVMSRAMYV
# Sequence of UniProt P08729 (lysine site: K273) (P08729 whole entry): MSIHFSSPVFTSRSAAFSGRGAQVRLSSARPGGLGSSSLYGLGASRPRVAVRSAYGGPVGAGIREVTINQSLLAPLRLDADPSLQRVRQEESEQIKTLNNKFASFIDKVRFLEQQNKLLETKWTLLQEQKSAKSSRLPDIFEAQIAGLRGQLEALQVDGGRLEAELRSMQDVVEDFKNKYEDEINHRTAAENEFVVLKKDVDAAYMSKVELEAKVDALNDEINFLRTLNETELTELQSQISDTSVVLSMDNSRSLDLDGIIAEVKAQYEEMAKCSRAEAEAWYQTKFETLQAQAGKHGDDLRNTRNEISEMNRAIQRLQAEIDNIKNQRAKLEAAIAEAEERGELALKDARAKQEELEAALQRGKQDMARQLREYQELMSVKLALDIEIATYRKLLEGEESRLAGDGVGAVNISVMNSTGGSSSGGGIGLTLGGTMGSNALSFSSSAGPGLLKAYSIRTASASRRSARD
compound,measurement,setting,value
C#CCNC(=O)CCSSCCC(=O)NCCc1ccc(C=O)c(C=O)c1,lysine labeling ratio R10:1,[1],6.28
same,lysine labeling ratio R10:1,[2],2.72
same,lysine labeling ratio R10:1,[3],1.27 (active)
same,lysine labeling ratio R10:1,[4],3
same,lysine labeling ratio R10:1,[5],4.07
same,lysine labeling ratio R10:1,[6],2.77
same,lysine labeling ratio R10:1,[7],2.98
same,lysine labeling ratio R10:1,[8],1.51 (active)
same,lysine labeling ratio R10:1,[9],0.81 (active)
same,lysine labeling ratio R10:1,[10],1.18 (active)
same,lysine labeling ratio R10:1,[11],2.59
same,lysine labeling ratio R10:1,[12],1.52 (active)
same,lysine labeling ratio R10:1,[13],5.32
same,lysine labeling ratio R10:1,[14],2.12
same,lysine labeling ratio R10:1,[15],1.22 (active)
same,lysine labeling ratio R10:1,[16],2.43
same,lysine labeling ratio R10:1,[17],1.59 (active)
same,lysine labeling ratio R10:1,[18],4.21
same,lysine labeling ratio R10:1,[19],0.745 (active)
same,lysine labeling ratio R10:1,[20],1.99 (active)
same,lysine labeling ratio R10:1,[21],5.53
same,lysine labeling ratio R10:1,[22],6.19
same,lysine labeling ratio R10:1,[23],2.84
same,lysine labeling ratio R10:1,[24],3.88
same,lysine labeling ratio R10:1,[25],6.93
same,lysine labeling ratio R10:1,[26],3.03
same,lysine labeling ratio R10:1,[27],3.29
same,lysine labeling ratio R10:1,[28],4.46
same,lysine labeling ratio R10:1,[29],1.72 (active)
same,lysine labeling ratio R10:1,[30],3.9
same,lysine labeling ratio R10:1,[31],2.58
same,lysine labeling ratio R10:1,[32],0.864 (active)
same,lysine labeling ratio R10:1,[33],1.3 (active)
same,lysine labeling ratio R10:1,[34],9.63
same,lysine labeling ratio R10:1,[35],0.785 (active)
same,lysine labeling ratio R10:1,[36],2.7
same,lysine labeling ratio R10:1,[37],0.841 (active)
same,lysine labeling ratio R10:1,[38],2.06
same,lysine labeling ratio R10:1,[39],0.957 (active)
same,lysine labeling ratio R10:1,[40],0.563 (active)
same,lysine labeling ratio R10:1,[41],3.07
same,lysine labeling ratio R10:1,[42],1.58 (active)
same,lysine labeling ratio R10:1,[43],4.25
same,lysine labeling ratio R10:1,[44],7.37
same,lysine labeling ratio R10:1,[45],3.52
same,lysine labeling ratio R10:1,[46],2.01
same,lysine labeling ratio R10:1,[47],4.06
same,lysine labeling ratio R10:1,[48],0.82 (active)
same,lysine labeling ratio R10:1,[49],1.8 (active)
same,lysine labeling ratio R10:1,[50],3.68
same,lysine labeling ratio R10:1,[51],4.79
same,lysine labeling ratio R10:1,[52],4.2
same,lysine labeling ratio R10:1,[53],1.47 (active)
same,lysine labeling ratio R10:1,[54],4.28
same,lysine labeling ratio R10:1,[55],1.99 (active)
same,lysine labeling ratio R10:1,[56],2.54
same,lysine labeling ratio R10:1,[57],0.603 (active)
same,lysine labeling ratio R10:1,[58],3.39
same,lysine labeling ratio R10:1,[59],3.6
same,lysine labeling ratio R10:1,[60],5.31
same,lysine labeling ratio R10:1,[61],5.69
same,lysine labeling ratio R10:1,[62],9.28
same,lysine labeling ratio R10:1,[63],2.31
same,lysine labeling ratio R10:1,[64],1.94 (active)
same,lysine labeling ratio R10:1,[65],2.47
same,lysine labeling ratio R10:1,[66],5.33
same,lysine labeling ratio R10:1,[67],9.23
same,lysine labeling ratio R10:1,[68],5.48
same,lysine labeling ratio R10:1,[69],3.41
same,lysine labeling ratio R10:1,[70],3.38
